# Screening data: PubChem, National Center for Advancing Translational Sciences (NCATS)
# HPGD inh – qHTS Assay for Inhibitors of HPGD (15-Hydroxyprostaglandin Dehydrogenase); 15-hydroxyprostaglandin dehydrogenase [NAD(+)] (Homo sapiens), P15428; purified HPGD, NADH fluorescence kinetic, PGE2 substrate; Potency, µM, for inactives: at the highest dose activity change, negative = inhibition, hits mostly inhibitors; 4.3% of 150,000 active; AID 894, 2007; further: potency means the concentration at half of the fitted maximal effect
# Target sequence (P15428 whole entry, looked up): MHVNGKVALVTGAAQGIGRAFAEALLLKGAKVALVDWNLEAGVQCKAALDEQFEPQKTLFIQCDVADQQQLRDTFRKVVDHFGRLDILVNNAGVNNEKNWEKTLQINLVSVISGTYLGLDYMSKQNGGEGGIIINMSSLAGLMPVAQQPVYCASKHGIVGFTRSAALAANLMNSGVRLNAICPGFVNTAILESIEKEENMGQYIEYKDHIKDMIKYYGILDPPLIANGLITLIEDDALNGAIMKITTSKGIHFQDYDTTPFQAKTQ
#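 NADH formation kinetics: reaction with 30 uM PGE2 and 1 mM NAD+ (final), 20 nM enzyme, Tris-HCl pH 8 with Tween 20, after 15 min compound preincubation at room temperature. Fluorescence change, last versus first of five reads.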
# PNC inhibitor – High Content Assay for Compounds that inhibit the Assembly of the Perinucleolar Compartment; PC3M PTB-GFP, PNC prevalence imaging, 16 h; stronger effect = lower value; activity change (PNC), negative = inhibition, % at 10 µM; 3.1% of 140,000 active; AID 2417, 2010;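 active means readout at or below -70, meaning at least 70% loss of cells showing the perinucleolar compartment, a nuclear body marking cancer cells; inconclusive means readout between -30 and a set limit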;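 further: plate controls were DMSO wells for no effect and camptothecin positive control wells for full effect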
#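 Compounds are pinned in duplicate onto adhered PC3M cells stably expressing GFP-tagged PTB and incubated 16 h at 37 C. Cells are then fixed, nuclei stained with Hoechst, and PNC-positive cells counted.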
# ALDH1A1 inh – qHTS Assay for Inhibitors of Aldehyde Dehydrogenase 1 (ALDH1A1); Aldehyde dehydrogenase 1A1 (Homo sapiens), P00352; Purified ALDH1A1, NADH fluorescence, propionaldehyde substrate; Potency, µM (series often up to 75.3 µM), for the others: at the highest dose activity, negative = inhibition, most hits filed as inhibitors; 7.3% of 220,000 active; AID 1030, 2008;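 further: potency means the concentration at half of the fitted maximal effect; plate controls were no enzyme wells and a reference inhibitor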
# * = called active by the depositor; ? = inconclusive; / = no result shown; [ ] = dose if it differs, or a comment. Shown are actives, neighbours in structure and some others; about 11% of the full set was active somewhere. Unless noted, the call rests on the fitted dose curve; in most records, active means well fitted inhibition curve with a large enough effect (not every such curve was filed as active); inconclusive means small, poorly fitted or top-dose-only effect, or another doubt; inactive means no such curve, though single readings can be large or run the other way. Unless noted, on the % scale 0 is the no-effect control and ±100 the full control effect.
SMILES,HPGD inh,PNC inhibitor,ALDH1A1 inh
N#Cc1nc(COc2ccccc2Cl)oc1N1CCCCCC1,-25%,-122*,?
COc1ccccc1-n1c(SCC(=O)Nc2ccccc2F)nc2[nH]ncc2c1=O,-8%,1,?
Cc1ccc(N2C(=O)C3C4C=CC(CNC(=S)Nc5ccc(Cl)cc5)(O4)C3C2=O)cc1 (configuration not stated),?,?,0.32µM*
Cc1cc(-c2c(C(=O)N3CCOCC3)c(C)nn2-c2ccccc2)no1,/,/,8%
C=CCC1C=CC(OC(=O)OCC)C(COC(=O)OCC)O1 (configuration not stated),/,/,11%[13.5 µM]
COCCn1c(Cc2ccccc2)nnc1SCC(=O)N1CCCCC1C (configuration not stated),-10%,-16,-10%
CN(C)Cc1ccccc1-c1ccc2ncnc(NC3CC3)c2c1,-28%,/,-4%
Oc1ccc(C=Nc2cccc3ncccc23)c(O)c1,-7%,-11,-2%
CC(Cc1cccs1)NC(=O)Nc1ccc([N+](=O)[O-])cc1 (configuration not stated),/,/,-2%
O=S(=O)(Nc1ccc(-c2cn3ccsc3n2)cc1)c1ccc2c(c1)OCCO2,?,-10,-16%
CCOC(=O)C1(C)NC(c2cccs2)C2C(=O)N(c3ccc(OC)cc3)C(=O)C21 (configuration not stated),/,/,2%
CN(c1ccc(C(=O)NCc2cccnc2)cc1)S(C)(=O)=O,-8%,-100*,11%
Cc1cc2ccccc2n1CCNC(=O)COc1ccccc1,-5%,-103*,3%
CCOC(=O)NCc1ccc2c(c1)cc(C)n2C,-13%,42,-6%
CC(C)Nc1nnc(SC(C)C(=O)NCc2ccc3c(c2)OCO3)s1 (configuration not stated),/,/,6%
Cc1nn(CC(=O)OCC(=O)NC(C)c2ccccc2)c(C)c1[N+](=O)[O-] (configuration not stated),/,/,9%
COC(=O)c1ccc(C(NC(=O)OCc2ccccc2)/C(F)=C/[C@@H](C)C(=O)NCCN2CCOCC2)cc1 (some centres not stated),-10%,/,-12%
CCOC(CNc1c([N+](=O)[O-])c(=O)n(C)c(=O)n1C)OCC,0%,-18,11%
COC(=O)c1cc(NC(=O)/C=C/c2ccccc2)ccc1O,/,/,1%
CS(=O)(=O)N1CCC2(CCN(c3ccccc3)CC2)CC1,-3%,/,8%
CSc1cccc(NS(=O)(=O)c2cccc3nsnc23)c1,-14%,11,?
Cc1ccccc1NC(=O)c1c(C)nc(SCC(=O)OCc2ccccc2)c(C#N)c1-c1ccc(F)cc1,-24%,-6,?
Cc1cc(C)c2c(=O)n(CC(=O)N3CCC(N4CCCCC4)CC3)sc2n1,13µM*,0,13µM*
O=C1CCCC(O)=C1C=NCc1ccccc1,/,/,1%
Clc1ccc(Cn2ncc3c(NCc4ccccc4)ncnc32)cc1,-15%,?,2%
SMILES,HPGD inh,PNC inhibitor,ALDH1A1 inh
CCOC(=O)N1CCN(c2cc(NCCC(=O)O)c3c4c(onc24)-c2ccccc2C3=O)CC1,-26%,18,14µM*
O=C(CN1CCN(C(=O)c2ccco2)CC1)N1CCc2[nH]c3ccccc3c2C1,/,/,10µM*
Cc1cccc(-n2nnnc2SCC(=O)Nc2cccc(S(N)(=O)=O)c2)c1,/,/,7.9µM*
CC(C)N(C(=O)CS(=O)(=O)c1ccc(Cl)c(Cl)c1)C(C)C,/,/,0%
COc1cccc2cc(C(=O)CC3(O)C(=O)N(Cc4ccccc4)c4ccccc43)c(=O)oc12 (configuration not stated),-1%,9,0.089µM*
NC(=O)COc1ccc(/C=N/NS(=O)(=O)c2ccccc2)cc1,/,/,-7%
CS(=O)(=O)Nc1cccc(-c2ccc3ncnc(N4CCOCC4)c3c2)c1,/,/,6%
Cn1c(/C(C#N)=C(\O)c2ccc([N+](=O)[O-])cc2)nc2ccccc21,/,/,2%
Cc1ccc(NC(=O)c2cc3c(s2)CCC3)cc1S(=O)(=O)N1CCOCC1,-9%,37,1.1µM*
Cc1cccc(C(=O)N[C@H](C(=O)Nc2nccs2)C(C)C)c1,/,9,-9%
Cc1ccc(N(CC(=O)Nc2ccc3c(c2)OCCO3)S(C)(=O)=O)cc1,/,/,-12%
CCN1C(=O)c2cccc3c(NC(=O)c4ccc5c(c4)OCCO5)ccc1c23,-2%,-6,?
CCOc1ccccc1NC(=O)CC1SC(=N)N(c2ccccc2)C1=O (configuration not stated),/,/,3%
NNC(=O)c1ccc2ccccc2n1,/,/,7.9µM*
O=S(=O)(CC(CN1CCCCC1)N1CCCCC1)c1ccc2ccccc2c1 (configuration not stated),/,/,5%
CC(=O)N/C(=C\c1ccccc1)C(=O)OCC(=O)N1CCCCCC1,/,?,11µM*
Oc1csc(Cc2nc(-c3ccc(Br)cc3)cs2)n1,/,/,28µM*
CC(C)(C)N1CSC(=S)N(Cc2ccccc2)C1,/,/,32µM*
Cc1sc2nc(CN3CCOCC3)nc(NS(=O)(=O)c3ccccc3)c2c1C,-12%,20,?
O=C(NC1=NCCS1)C12CC3CC(C1)CC(C(=O)NC1=NCCS1)(C3)C2,3%,25,7%
N#CC(=C1CCCC1)c1nc(-c2ccccc2)cs1,-13%,74,-11%
CSc1nc2ccc(NS(=O)(=O)c3cccc(Cl)c3Cl)cc2s1,16µM*,-30,?
Cc1ccc(-c2csc3nc(CSc4nnc(-c5ccc(Cl)cc5)n4C)[nH]c(=O)c23)cc1,-7%,-28,-9%
CC(NCc1ccccc1Cl)C(=O)Nc1ccc(C#N)cc1 (configuration not stated),/,/,14%
N#Cc1c(-c2cccc(Br)c2)cc(-c2cccnc2)nc1N,?,36,?
SMILES,HPGD inh,PNC inhibitor,ALDH1A1 inh
CC1CN2C(CCC(C)C2c2ccc(Br)cc2)C(=O)O1 (configuration not stated),/,/,28%[13.5 µM]
Cc1cc(C)n(-c2ccc(C(=O)NC(C)C)cc2)n1,20µM*,-2,-6%
O=C(O)c1c(Sc2ccccc2)c2cc(Cl)ccc2n1Cc1ccc(Cl)cc1,-1%,/,1%
O=C1CC(N2CCN(c3ccccn3)CC2)C(=O)N1c1ccc(Cl)cc1 (configuration not stated),/,/,25µM*
CCc1cccc(C)c1NC(=O)CSc1nc2ccc(N3C(=O)c4ccccc4C3=O)cc2s1,-10%,37,4%
COC(=O)C1=C(C)NC(=O)NC1c1ccc(-c2ccccc2Cl)o1 (configuration not stated),/,/,10µM*
Cc1cc(Nc2ccccc2)n(-c2cccc(Cl)c2)n1,28µM*,-96*,?
CCOc1ccc(NS(=O)(=O)c2cnc(Cl)c(Cl)c2)cc1,-3%,?,?
